For 11 compounds, Potency results are on record in PubChem BioAssay (NCATS).

Each structure is given as a SMILES string. Inconclusive results are not listed. Calls of active or inactive are those of the source. Calls come from the whole dose curve; as a rule, active = well fitted inhibition curve with a large enough effect; inconclusive = small, poorly fitted or top-dose-only effect; inactive = flat fitted curve, though single readings scatter.

What all share (experiment): qHTS profiling for inhibitors of Plasmodium falciparum proliferation (AID 504749); note: nearly all actives have a fitted effect of over 60% in size
Details in all cases: P. falciparum in erythrocytes, SYBR Green DNA, 72 h; series mostly up to 28.7 µM
A general note: qHTS replaces the single test concentration by a dilution series.

Experiment [1] concerns CP291. Put shortly:
(§1)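 SYBR Green fluorescence (ex 485 nm, em 535 nm) reports parasite DNA after 72 h compound exposure of infected red cells at 0.3% parasitemia, 2.5% hematocrit; signal normalized to 0.29 uM artemisinin and vehicle wells.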

In experiment [2] the test system is CP297. Summed up:
as §1

Experiment [3] relates to CP305. Summed up:
as §1

Experiment [4] deals with CP315. Put shortly: as §1
The subject of experiment [5] is CP325. Put shortly:
as §1

Experiment [6] deals with CP329. Summed up:
as §1

Experiment [7] relates to CP335. Summed up: as §1
Experiment [8] deals with DFO2036. Summed up:
as §1

Experiment [9] relates to DIV14. Summed up:
as §1

Experiment [10] concerns DIV17. Summed up: as §1
The subject of experiment [11] is DIV30. Put shortly:
as §1

Experiment [12] deals with Dd2. Summed up: as §1
In experiment [13] the test system is ECU. Summed up: as §1
Experiment [14] has as its system FAB9. Put shortly:
as §1

Experiment [15] relates to GB4. Summed up: as §1
The subject of experiment [16] is HB3. Summed up: as §1
Experiment [17] relates to ICS. Summed up: as §1
Experiment [18] relates to JCK. Put shortly: as §1
Experiment [19] deals with N140. Put shortly: as §1
Experiment [20] deals with P93_24. Put shortly: as §1
Potency is the fitted concentration of half-maximal effect.

Consider `COC(=O)C1=CCCN(C)C1`, for which the Potency entry in experiment [1], in [2], in experiment [3], in experiment [4], in [5] and in [6] was “inactive” throughout. Also, the Potency entry in [7], in experiment [8], in experiment [9], in experiment [10], in experiment [11] and in [12] was “inactive” each time. The Potency result in [13], in experiment [14], in experiment [15], in experiment [16], in [17] and in experiment [18] was “inactive” each time. The Potency result in experiment [19] and in experiment [20] was “inactive” each time.
For the compound `COP(=O)(OC)C(O)C(Cl)(Cl)Cl` (stereo not drawn), the Potency entry in experiment [1], in experiment [2], in experiment [3], in experiment [4], in [5] and in experiment [6] was “inactive” each time. Also, the Potency entry in experiment [7], in experiment [8], in experiment [9], in experiment [10], in experiment [11] and in experiment [12] was “inactive” in each case. The Potency result in [14], in [16], in experiment [18], in experiment [19] and in [20] was “inactive” each time.
For the compound `CC(C)NCC(O)c1ccc(N)c(C#N)c1` (stereo not drawn), the Potency entry in experiment [1], in [2], in experiment [3], in [4], in [5] and in experiment [6] was “inactive” throughout. Besides, the Potency entry in [7], in experiment [8], in experiment [9], in experiment [10], in experiment [11] and in [12] was “inactive” throughout. Moreover, the Potency entry in experiment [13], in experiment [14], in experiment [15], in experiment [16], in [17] and in experiment [18] was “inactive” in each case. Moreover, the Potency entry in experiment [19] and in experiment [20] was “inactive” each time.
Consider `C[N+](C)(C)CCOC(=O)C(O)(c1ccccc1)c1ccccc1`, for which the Potency entry in experiment [1], in [2], in experiment [3], in experiment [4], in experiment [5] and in [6] was “inactive” throughout. Further, the Potency result in experiment [7], in experiment [8], in experiment [9], in [10], in [11] and in [12] was “inactive” in each case. Moreover, the Potency entry in experiment [13], in experiment [14], in experiment [15], in experiment [16], in experiment [17] and in experiment [18] was “inactive” each time. Also, the Potency result in experiment [19] and in experiment [20] was “inactive” in each case.
For the compound `O=C(O)c1nn(Cc2ccc(Cl)cc2Cl)c2ccccc12`, the Potency entry in experiment [1], in experiment [2], in experiment [3], in [4], in [5] and in experiment [6] was “inactive” in each case. In addition, the Potency result in experiment [7], in experiment [8], in [9], in experiment [10], in experiment [11] and in experiment [12] was “inactive” in each case. Besides, the Potency result in experiment [13], in experiment [14], in experiment [15], in experiment [16], in experiment [17] and in [18] was “inactive” throughout. Also, the Potency entry in experiment [19] and in experiment [20] was “inactive” throughout.
`CCN(Cc1ccc(Cl)nc1)/C(=C/[N+](=O)[O-])NC`: the Potency entry in experiment [1], in [2], in experiment [3], in experiment [4], in [5] and in experiment [6] was “inactive” each time. Further, the Potency result in experiment [7], in [8], in experiment [9], in experiment [10], in experiment [11] and in experiment [12] was “inactive” throughout. For the same compound, the Potency result in experiment [13], in experiment [14], in experiment [15], in experiment [16], in experiment [17] and in [18] was “inactive” in each case. For the same compound, the Potency result in experiment [19] and in experiment [20] was “inactive” each time.
Regarding `CN(C)C(=S)SSC(=S)N(C)C`, the Potency in experiment [1] was 3010 nM (active); in [2], 4260 nM (active); in experiment [3], 2390 nM (active); in experiment [4] it was 4780 nM (active); in experiment [5], 2390 nM (active); in experiment [6], 3790 nM (active). The Potency in experiment [7] is 1510 nM (active); in experiment [8] it was 2820 nM (active); in experiment [9] it was 1900 nM (active); in experiment [10], 1510 nM (active); in [11], 1690 nM (active); in experiment [12] it was 1000 nM (active). Also, the Potency was 6310 nM (active) in experiment [13]; 6310 nM (active) in experiment [14]; 2130 nM (active) in experiment [15]; 1260 nM (active) in [16]; 891 nM (active) in experiment [17]; 8910 nM (active) in experiment [18]. Also, the Potency is 1780 nM (active) in experiment [19] and 2510 nM (active) in [20].
`NC(=O)CN1CCCC1=O`: the Potency result in experiment [1], in experiment [2], in experiment [3], in [4], in [5] and in [6] was “inactive” throughout. Also, the Potency entry in experiment [7], in experiment [8], in experiment [9], in experiment [10], in experiment [11] and in experiment [12] was “inactive” in each case. Moreover, the Potency entry in [13], in experiment [14], in experiment [15], in experiment [16], in experiment [17] and in experiment [18] was “inactive” each time. Moreover, the Potency entry in experiment [19] and in experiment [20] was “inactive” each time.
As to `CCC(=O)O[C@H]1CC[C@H]2[C@@H]3CCC4=CC(=O)CC[C@]4(C)[C@H]3CC[C@]12C`, the Potency entry in experiment [1], in experiment [2], in experiment [3], in [4], in experiment [5] and in experiment [6] was “inactive” throughout. Also, the Potency entry in experiment [7], in [8], in experiment [9], in [10], in experiment [11] and in [12] was “inactive” throughout. The Potency result in experiment [13], in experiment [14], in [15], in experiment [16], in experiment [17] and in experiment [18] was “inactive” each time. The Potency result in [19] and in experiment [20] was “inactive” throughout.
In the case of `Cc1ccc(N=CN(C)C=Nc2ccc(C)cc2C)c(C)c1`, the Potency entry in experiment [1], in experiment [2], in [3], in experiment [4], in experiment [5] and in [6] was “inactive” throughout. For the same compound, the Potency entry in experiment [7], in [8], in [9], in experiment [10], in experiment [11] and in experiment [12] was “inactive” in each case. The Potency entry in experiment [13], in experiment [14], in [15], in experiment [16], in [17] and in experiment [18] was “inactive” each time. Also, the Potency entry in experiment [19] and in [20] was “inactive” throughout.
On to `CCC1(c2ccccc2)CCC(=O)NC1=O` (stereo not drawn), for which the Potency result in [1], in experiment [2], in experiment [3], in [4], in experiment [5] and in experiment [6] was “inactive” each time. Further, the Potency result in experiment [7], in [8], in experiment [9], in experiment [11], in experiment [12] and in experiment [13] was “inactive” each time. Moreover, the Potency entry in experiment [14], in [18] and in experiment [19] was “inactive” each time. Besides, the Potency in [17] is 11200 nM (active).
